Structures can show the parent of a compound that is named as a salt. Values without a mark were called inactive.
Tested on: Pseudogymnoascus destructans 20631-21
Assay: growth activity index (DuctApe, 0 = no growth, 9 = maximal growth) (index 0-9); higher = more fungal growth (less inhibition), active = 0 or less; extreme values may be limits of the assay
Details: temperature: 13 °C, YPD
[1] = concentration level (1-4, increasing; Biolog proprietary): 1
[2] = concentration level (1-4, increasing; Biolog proprietary): 2
[3] = concentration level (1-4, increasing; Biolog proprietary): 3
[4] = concentration level (1-4, increasing; Biolog proprietary): 4
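Also: biolog Phenotype Microarray plates PM21–25, OD595 followed daily over 11 days, growth curves converted to index, mean of two independent experiments.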

## C[C@@H]1[C@H](O)[C@@H](C)/C=C/C=C/C=C/C=C/C=C/C=C/C=C/[C@H](O[C@@H]2O[C@H](C)[C@@H](O)[C@H](N)[C@@H]2O)C[C@@H]2O[C@](O)(C[C@@H](O)C[C@@H](O)[C@H](O)CC[C@@H](O)C[C@@H](O)CC(=O)O[C@H]1C)C[C@H](O)[C@H]2C(=O)O [Amphotericin B] (Biolog plate: PM24)
[1]
  growth activity index: 0 (active)
[2]
  growth activity index: 1.33
[3]
  growth activity index: 0 (active)
[4]
  growth activity index: 0 (active)

## O=S(O)(O)=S [Sodium Thiosulfate] (Biolog plate: PM23)
[1]
  growth activity index: 5
[2]
  growth activity index: 4.33
[3]
  growth activity index: 1.67
[4]
  growth activity index: 0 (active)

## NC[C@@H]1O[C@H](O[C@H]2[C@@H](O)[C@H](O[C@@H]3[C@@H](O)[C@H](N)C[C@H](N)[C@H]3O[C@H]3O[C@H](CO)[C@@H](O)[C@H](O)[C@H]3N)O[C@@H]2CO)[C@H](N)[C@@H](O)[C@@H]1O [Paromomycin] (Biolog plate: PM22)
[1]
  growth activity index: 1
[2]
  growth activity index: 1
[3]
  growth activity index: 0.667
[4]
  growth activity index: 0 (active)

## O=c1cn[nH]c(=O)[nH]1 [6-Azauracil] (Biolog plate: PM24)
[1]
  growth activity index: 4.67
[2]
  growth activity index: 4
[3]
  growth activity index: 4.67
[4]
  growth activity index: 2.67

## NCCSCC(N)C(=O)O (stereo not given) [Thialysine] (Biolog plate: PM24)
[1]
  growth activity index: 4
[2]
  growth activity index: 4
[3]
  growth activity index: 4.67
[4]
  growth activity index: 5

## CN(C)CCCN1c2ccccc2Sc2ccc(Cl)cc21 [Chlorpromazine] (Biolog plate: PM23)
[1]
  growth activity index: 5
[2]
  growth activity index: 0 (active)
[3]
  growth activity index: 0 (active)
[4]
  growth activity index: 2

## O=C(O)CN(CC(=O)O)c1ccccc1OCCOc1ccccc1N(CC(=O)O)CC(=O)O (Biolog plate: PM22)
[1]
  growth activity index: 4.67
[2]
  growth activity index: 1.67
[3]
  growth activity index: 1.33
[4]
  growth activity index: 0.667

## O=NO [Sodium Nitrite] (Biolog plate: PM23)
[1]
  growth activity index: 4.33
[2]
  growth activity index: 2.67
[3]
  growth activity index: 1
[4]
  growth activity index: 1.33

## O=C(O)CC(O)C(=O)O (stereo not given) [Malic acid] (Biolog plate: PM25)
[1]
  growth activity index: 4
[2]
  growth activity index: 5
[3]
  growth activity index: 2.67
[4]
  growth activity index: 1.33

## c1ccc(-c2ccccn2)nc1 [2,2`-Dipyridyl] (Biolog plate: PM21)
[1]
  growth activity index: 5
[2]
  growth activity index: 5
[3]
  growth activity index: 5.25
[4]
  growth activity index: 5.25

## CCCCCCCCCCCC[N+](C)(C)C [Dodecyltrimethyl ammonium bromide] (Biolog plate: PM21)
[1]
  growth activity index: 4.25
[2]
  growth activity index: 0 (active)
[3]
  growth activity index: 0 (active)
[4]
  growth activity index: 1

## O=C([O-])CC(O)(CC(=O)[O-])C(=O)[O-].[Na+].[Na+].[Na+] [Citric acid Trisodium Salt] (Biolog plate: PM25)
[1]
  growth activity index: 4
[2]
  growth activity index: 4.67
[3]
  growth activity index: 4
[4]
  growth activity index: 5.67

## C[C@H]1c2cccc(O)c2C(=O)C2=C(O)[C@]3(O)C(=O)C(C(N)=O)=C(O)[C@@H](N(C)C)[C@@H]3[C@@H](O)[C@@H]21 [Doxycycline] (Biolog plate: PM23)
[1]
  growth activity index: 4.67
[2]
  growth activity index: 5
[3]
  growth activity index: 5.33
[4]
  growth activity index: 6

## O.O=S(=O)([O-])[O-].O=S(=O)([O-])[O-].O=S(=O)([O-])[O-].[Al+3].[Al+3] [Aluminum sulfate] (Biolog plate: PM24)
[1]
  growth activity index: 2
[2]
  growth activity index: 4
[3]
  growth activity index: 6
[4]
  growth activity index: 7

## O=C(O)CCC(=O)O [Succinic acid] (Biolog plate: PM25)
[1]
  growth activity index: 3.33
[2]
  growth activity index: 3.33
[3]
  growth activity index: 3.67
[4]
  growth activity index: 3

## NC(N)=NCCC[C@H](N)C(=O)NO [L-Arginine hydroxamate] (Biolog plate: PM22)
[1]
  growth activity index: 5.67
[2]
  growth activity index: 5
[3]
  growth activity index: 3.33
[4]
  growth activity index: 0.667

## O.O.O.O.O.O.[Cl-].[Cl-].[Mg+2] [Magnesium chloride] (Biolog plate: PM21)
[1]
  growth activity index: 4
[2]
  growth activity index: 4
[3]
  growth activity index: 4
[4]
  growth activity index: 2.25

## Cc1cc(N)c2ccccc2[n+]1CCCCCCCCCC[n+]1c(C)cc(N)c2ccccc21 [Dequalinium chloride] (Biolog plate: PM23)
[1]
  growth activity index: 4
[2]
  growth activity index: 4.67
[3]
  growth activity index: 2
[4]
  growth activity index: 1

## OB(O)O [Boric acid] (Biolog plate: PM22)
[1]
  growth activity index: 5.33
[2]
  growth activity index: 0.333
[3]
  growth activity index: 0 (active)
[4]
  growth activity index: 0 (active)

## NC(N)=O [Urea hydrogen peroxide] (Biolog plate: PM22)
[1]
  growth activity index: 4.67
[2]
  growth activity index: 4
[3]
  growth activity index: 4.67
[4]
  growth activity index: 4.33

## NO [Hydroxylamine] (Biolog plate: PM23)
[1]
  growth activity index: 4
[2]
  growth activity index: 4
[3]
  growth activity index: 2.67
[4]
  growth activity index: 0 (active)

## [Cl-].[Li+] [Lithium chloride] (Biolog plate: PM22)
[1]
  growth activity index: 0 (active)
[2]
  growth activity index: 0 (active)
[3]
  growth activity index: 0 (active)
[4]
  growth activity index: 0 (active)

## Nc1c2ccccc2nc2ccccc12 [9-Aminoacridine] (Biolog plate: PM24)
[1]
  growth activity index: 5
[2]
  growth activity index: 5.33
[3]
  growth activity index: 7
[4]
  growth activity index: 9

## CN(C)C(=O)/N=N/C(=O)N(C)C [Diamide] (Biolog plate: PM21)
[1]
  growth activity index: 5.75
[2]
  growth activity index: 5
[3]
  growth activity index: 0 (active)
[4]
  growth activity index: 0 (active)

## O=C(O)/C=C/C(=O)O [Fumaric acid] (Biolog plate: PM25)
[1]
  growth activity index: 4.33
[2]
  growth activity index: 4
[3]
  growth activity index: 4
[4]
  growth activity index: 4

## CCCCCCCCCCCC[N+](C)(C)CCOc1ccccc1 [Domiphen bromide] (Biolog plate: PM21)
[1]
  growth activity index: 4
[2]
  growth activity index: 2
[3]
  growth activity index: 0 (active)
[4]
  growth activity index: 0 (active)

## CCCCCCCC(=O)[O-].[Na+] [Sodium Caprylate] (Biolog plate: PM23)
[1]
  growth activity index: 1
[2]
  growth activity index: 3.33
[3]
  growth activity index: 4
[4]
  growth activity index: 4

## C=C(CC[C@]12O[C@H](C(=O)O)[C@@](O)(C(=O)O)[C@](C(=O)O)(O1)[C@H](OC(=O)/C=C/[C@@H](C)C[C@@H](C)CC)[C@H]2O)[C@@H](OC(C)=O)[C@H](C)Cc1ccccc1 [Zaragozic acid A] (Biolog plate: PM24)
[1]
  growth activity index: 5.67
[2]
  growth activity index: 5.33
[3]
  growth activity index: 0.667
[4]
  growth activity index: 0 (active)

## [F-].[Na+] [Sodium Fluoride] (Biolog plate: PM24)
[1]
  growth activity index: 4.33
[2]
  growth activity index: 4.67
[3]
  growth activity index: 5.33
[4]
  growth activity index: 4.67

## N.N.O=S(=O)(O)O [Ammonium Sulfate] (Biolog plate: PM23)
[1]
  growth activity index: 4.33
[2]
  growth activity index: 5.33
[3]
  growth activity index: 4
[4]
  growth activity index: 2.67

## CC(CN1c2ccccc2Sc2ccccc21)N(C)C (stereo not given) [Promethazine] (Biolog plate: PM21)
[1]
  growth activity index: 4.75
[2]
  growth activity index: 0 (active)
[3]
  growth activity index: 1
[4]
  growth activity index: 6

## N=C(N)c1ccc(OCCCCCOc2ccc(C(=N)N)cc2)cc1 [Pentamidine Isethionate] (Biolog plate: PM24)
[1]
  growth activity index: 0.333
[2]
  growth activity index: 5.33
[3]
  growth activity index: 8
[4]
  growth activity index: 8

## [Cl][Pd][Cl] [Palladium(II) Chloride] (Biolog plate: PM25)
[1]
  growth activity index: 4.33
[2]
  growth activity index: 4
[3]
  growth activity index: 4.67
[4]
  growth activity index: 5

## NC(N)=S [Thiourea] (Biolog plate: PM21)
[1]
  growth activity index: 2
[2]
  growth activity index: 0 (active)
[3]
  growth activity index: 0 (active)
[4]
  growth activity index: 0 (active)

## NCC(=O)O [Glycine hydrochloride] (Biolog plate: PM23)
[1]
  growth activity index: 5
[2]
  growth activity index: 4
[3]
  growth activity index: 2
[4]
  growth activity index: 2

## [Cl][Cu][Cl] [Cupric chloride] (Biolog plate: PM23)
[1]
  growth activity index: 4.33
[2]
  growth activity index: 5.33
[3]
  growth activity index: 6
[4]
  growth activity index: 6

## O=C(O)CN(CCOCCOCCN(CC(=O)O)CC(=O)O)CC(=O)O (Biolog plate: PM24)
[1]
  growth activity index: 4.33
[2]
  growth activity index: 4.33
[3]
  growth activity index: 4
[4]
  growth activity index: 4

## Clc1ccc(COC(Cn2ccnc2)c2ccc(Cl)cc2Cl)c(Cl)c1 (stereo not given) [Miconazole Nitrate] (Biolog plate: PM24)
[1]
  growth activity index: 4.67
[2]
  growth activity index: 0.333
[3]
  growth activity index: 0.333
[4]
  growth activity index: 0 (active)

## COc1ccc2cc3[n+](cc2c1OC)CCc1cc2c(cc1-3)OCO2 [Berberine Chloride] (Biolog plate: PM24)
[1]
  growth activity index: 4
[2]
  growth activity index: 4.67
[3]
  growth activity index: 0.333
[4]
  growth activity index: 0.667

## OCC1OC(O)CC(O)C1O [2-Deoxy-D-glucose] (Biolog plate: PM23)
[1]
  growth activity index: 4.67
[2]
  growth activity index: 5
[3]
  growth activity index: 5
[4]
  growth activity index: 4.33

From the supplement of paper PMC6124720
